D3 ag: activates the human D3 dopamine receptor | D3R DiscoveRx beta-arrestin cells, luminescence, 90 min | max activation, % | 0.58% of 410,000 active | AID 652048; in the data active = max activation above about 30%; note: 0% is about no effect
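Cells at 1500/well, incubated overnight, then treated with pinned compounds (dopamine as control) for 90 min at 37 degrees C. DiscoveRx reagent added for 30 - 60 minutes at room temperature; luminescence read.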
Rango-impB inh: inhibitors of Rango-importin beta complex formation. Q14974. Rango CFP/YFP FRET sensor + importin beta, 45 min. Potency, µM (doses to about 92.2 µM), for inactives: top-dose inhibition of complex formation. 0.031% of 340,000 active. AID 540263;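 note: potency is the fitted concentration of half-maximal effect; 0% = DMSO wells and 100% = buffer wells lacking importin beta; nearly all actives have a fitted effect of over 15% in size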
Target sequence (Q14974 whole entry, looked up): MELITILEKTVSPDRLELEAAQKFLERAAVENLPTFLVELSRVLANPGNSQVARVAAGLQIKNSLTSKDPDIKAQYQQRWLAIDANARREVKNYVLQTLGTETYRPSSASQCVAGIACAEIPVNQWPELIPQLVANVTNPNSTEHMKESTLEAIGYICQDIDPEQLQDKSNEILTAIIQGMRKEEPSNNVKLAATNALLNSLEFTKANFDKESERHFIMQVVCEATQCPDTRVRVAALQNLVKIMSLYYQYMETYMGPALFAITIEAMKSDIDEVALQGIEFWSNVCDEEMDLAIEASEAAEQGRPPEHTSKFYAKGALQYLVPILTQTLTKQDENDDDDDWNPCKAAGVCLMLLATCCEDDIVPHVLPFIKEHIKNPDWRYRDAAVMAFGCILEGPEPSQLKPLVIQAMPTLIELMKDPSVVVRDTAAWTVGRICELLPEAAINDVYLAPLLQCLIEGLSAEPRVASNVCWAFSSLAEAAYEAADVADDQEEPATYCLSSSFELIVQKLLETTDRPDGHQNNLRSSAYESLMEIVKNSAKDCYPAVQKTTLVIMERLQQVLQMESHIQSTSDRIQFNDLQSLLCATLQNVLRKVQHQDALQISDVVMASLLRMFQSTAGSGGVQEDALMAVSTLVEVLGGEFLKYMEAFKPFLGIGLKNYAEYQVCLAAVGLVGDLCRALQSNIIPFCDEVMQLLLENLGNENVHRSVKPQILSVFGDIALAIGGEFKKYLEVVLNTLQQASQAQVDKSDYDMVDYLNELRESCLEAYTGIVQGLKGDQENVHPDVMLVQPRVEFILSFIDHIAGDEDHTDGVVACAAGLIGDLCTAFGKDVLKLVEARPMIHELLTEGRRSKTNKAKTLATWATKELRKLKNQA
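FRET biosensor Rango (snurportin 1 IBB between N-terminal EYFP and C-terminal Cerulean), 50 nM in PBS/1 mM DTT/0.02% Tween-20/0.1% BSA, preincubated 5 min RT with compound; 0.125 microM importin beta added, 45 min RT, CFP/YFP FRET ratio read.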
PTAP TSG101 blk: blocks PTAP/TSG101 interaction to inhibit HIV-1 budding; Fluorescence polarization, FITC-PTAP peptide / Tsg101 binding; 340,000 tested, under 10 active; Potency, µM (doses to about 115 µM), without a hit: at the top dose activity change, negative = inhibition, most hits filed as inhibitors; AID 493005; Q99816; active = well fitted inhibition curve with a large enough effect in the main read-out, with a control signal flat, not every such curve was filed as active; inconclusive = small, poorly fitted or top-dose-only effect, or effect the other way, or a change in a side signal; inactive = no such curve, though single readings can be large or run the other way; note: potency is the fitted concentration of half-maximal effect; % of control where 0% means no effect
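Fluorescence polarization binding of Tsg101 binding domain (10 uM final) to FITC-labeled PTAP peptide (50 nM final) in HEPES pH 7.5 buffer with NaCl, Tween 20, EDTA, TCEP. Compounds added before peptide; binding 20 min at RT.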
DRD3 antagonist: D3 dopamine receptor (human) antagonism. D3R cells, DiscoveRx beta-arrestin luminescence, antagonist mode; stronger effect = lower value. max response, negative = inhibition, %. 2.5% of 360,000 active; in the data active = max response below about -50%; inconclusive = no clear call, values can overlap the other calls; note: % is set by controls: 0 for no effect and ±100 for the full control effect
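Cells expressing the human receptor were seeded at 1500 cells/well, incubated overnight at 37 degrees C in 5% CO2, then exposed to library compounds with dopamine controls for 90 minutes at 37 degrees C before luminescent detection.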
Rango dissoc inh: inhibition of RanGTP-driven Rango-importin beta dissociation. AID 540253. Potency, µM (highest dose often 46.1 µM), without a hit: top-dose activity change, negative = inhibition. Biochemical FRET Rango-importin beta, RanGTP-induced dissociation. O95149+P62826. 0.071% of 340,000 active; note: potency is the fitted concentration of half-maximal effect; % of control where 0% means no effect; nearly all actives have a fitted effect of over 45% in size
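Rango FRET biosensor (snurportin-1 IBB flanked by N-terminal EYFP and C-terminal CFP10) at 0.1 uM, with 0.25 uM importin beta in PBS, 1mM DTT, 0.02% Tween-20, 0.1% BSA. 0.6 uM Ran, 2mM GTP and 0.2 uM RCC1 were then added for 45 min at room temperature. Inhibition read as loss of FRET rise.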
MmCpn inh: blocks the Methanococcus maripaludis chaperonin Mm-Cpn; AID 504842; 0.031% of 330,000 active; purified Mm-Cpn ATPase, ADP Transcreener TR-FRET; Potency, µM (highest dose often 76.9 µM), without a hit: at the top dose activity, negative = inhibition, actives largely listed as inhibitors; active = well fitted inhibition curve with a large enough effect; inconclusive = small, poorly fitted or top-dose-only effect; note: potency is the fitted concentration of half-maximal effect; % is set by controls: 0 for no effect and ±100 for the full control effect; nearly all actives have a fitted effect of over 80% in size
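Eu-cryptate anti-ADP/ADP-d2 competition gives a ratio inversely related to ADP. Enzyme at 25 nM was pre-exposed to compound for 10 min, then given 10 uM ATP for 30 min, 37°C throughout.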
Starred values were filed as active, the others as inactive; ? = inconclusive; nt = no result shown. Hits are enriched below; roughly 2.9% of the tested compounds scored in any of these assays. Unless noted, calls come from the whole dose curve.

SMILES	D3 ag	Rango-impB inh	PTAP TSG101 blk	DRD3 antagonist	Rango dissoc inh	MmCpn inh
Cc1cc(C(c2ccc(C)o2)c2ccc(C)o2)c(O)c([N+](=O)[O-])c1	-6	-3%	-3%	-97*	-1%	-1%
C=CC(=O)Oc1ccc(N2Cc3ccccc3C2=O)cc1	-2	0%	-2%	-64*	9%	nt
Cc1cc(C)c2nc(N3C(=O)C(O)=C(C(=O)c4ccco4)C3c3cccc(O)c3)sc2c1 (stereo not given)	-2	?	-9%	5	4.1µM*	-4%
CCOc1ccc(NC(=O)Cn2nc(Cc3cccnc3)c3ccccc3c2=O)cc1	-7	nt	nt	nt	nt	nt
O=C(COc1ccccc1)Nc1nc(-c2ccc(S(=O)(=O)N3CCOCC3)cc2)cs1	3	5%	-8%	19	3%	?
Cc1nn(CCOc2ccccc2Cl)c(C)c1[N+](=O)[O-]	-11	4%	-1%	?	3%	-1%
O=C1NC[C@H](Cc2ccccc2)N(CC2CCN(CCc3ccccc3)CC2)C1=O	-38	0%	-4%	-19	47%	nt
CCOc1ccc(NC(=O)NCc2ccc3c(c2)CCN3C(C)=O)cc1	-19	nt	nt	nt	nt	nt
Cc1ccc2nc(-c3ccc(C#N)cc3)c(Cc3cccc(Cl)c3)n2c1	-14	nt	nt	-53*	nt	nt
COc1ccc(CNC(=O)c2ccc(Cn3c(=O)c4cccn4c4cccnc43)cc2)cc1OC	2	nt	nt	nt	nt	nt
O=C1OC(c2ccccc2)=C/C1=C/N1CCOCC1	-7	2%	7%	-55*	0%	-1%
CC(C)(C)OC(=O)N(Cc1ccccc1)Cc1ccc(OCc2cccc(NC(=O)C3CC3)c2)cc1	65*	2%	-1%	113	4%	nt
Cc1ccc(-c2noc(C3CCCN(C(=O)c4c(F)cccc4F)C3)n2)cc1 (stereo not given)	22	3%	nt	-70*	-7%	1%
Cc1nn(CCOc2cccc(Cl)c2)c(C)c1[N+](=O)[O-]	-15	-6%	-4%	-64*	-9%	1%
Oc1ccc(/C=C/c2ccc3ccccc3n2)cc1	-1	?	1%	5	18µM*	-18%
Cc1ccc(C(=O)Nc2cc3c(cc2C)n(C)c(=O)c(=O)n3C)cc1	4	nt	nt	nt	nt	nt
Cc1[nH]n(-c2ccccc2)c(=O)c1N=Nc1ccccc1C(=O)O	19	-1%	-5%	248	16%	-3%
CC(Oc1ccccc1)C(=O)OCc1cc(=O)n2nc(C(C)C)sc2n1 (stereo not given)	-2	nt	nt	nt	nt	nt
Cc1cc(C)c(/C=C/c2onc(C)c2S(=O)(=O)N2CCC(C(=O)N3CCN(c4ccccc4)CC3)CC2)c(C)c1	3	nt	nt	nt	nt	nt
COc1ccc(CN2CCc3cc(OC)c(OC)cc3C2)cc1O	-56	2%	-4%	-58*	12%	nt
CCOC(=O)c1c(C)[nH]c(CCC(=O)NC(C)c2ccccc2)c1C (stereo not given)	-20	nt	nt	nt	nt	nt
O=C1Nc2ccccc2/C1=N/c1sc2c(c1C(=O)NCCc1ccccc1)CCCC2	-19	-5%	-3%	-90*	-14%	-3%
O=C(CCc1ccccc1)NC(NC(=S)Nc1ccc(Br)cc1)C(Cl)(Cl)Cl (stereo not given)	-14	3%	-5%	-91*	-5%	2%
CCSc1nn(CC(=O)Nc2cccc(CC)c2)c(N)c1S(=O)(=O)c1ccccc1	1	nt	nt	nt	nt	nt
O=C(Nc1ccc(Oc2ccccc2)cc1)c1csc([C@@H]2O[C@H](CO)[C@H](O)[C@H](O)[C@H]2O)n1	-20	nt	nt	-92*	nt	nt
SMILES	D3 ag	Rango-impB inh	PTAP TSG101 blk	DRD3 antagonist	Rango dissoc inh	MmCpn inh
Cc1ccc(-c2nn3c(C)nnc3c3ccccc23)cc1S(=O)(=O)NCCO	1	1%	-2%	8	-4%	1%
Cc1c(CN(C)CCc2ccccc2)c(=O)n(-c2ccccc2)n1C	-29	-1%	-2%	-77*	3%	1%
CCN(CC)CCCNC(=O)c1ccc(Cn2c(SCc3ccccc3)nc3cccnc32)cc1	-25	nt	nt	nt	nt	nt
CCCCN(CCCC)C1=C(C(=O)c2ccccc2)N(C)S(=O)(=O)c2ccccc21	2	nt	nt	nt	nt	nt
CN1Cc2c(N3CCOCC3)nc3sc(C(=O)c4ccc(Br)cc4)c(N)c3c2CC1(C)C	-22	?	-2%	-50*	?	0%
CCOc1ccc(-c2nn(CC(=O)NC3CCCC3)c3c2cnc2ccc(C)cc23)cc1	9	nt	nt	nt	nt	nt
CCC1CCc2c(sc(NC(=O)C3CC=CCC3C(=O)O)c2C#N)C1 (stereo not given)	33*	1%	-5%	0	19%	0%
Cc1cc(C)n2cc(CSc3ccc(Cl)cc3)nc2n1	1	3%	-1%	1	-17%	1%
O=C1OCCN1C(=O)[C@H]1[C@H](c2ccccc2)C(c2cccc(Cl)c2)=NN1c1ccccc1	39*	?	0%	2	?	-23%
COc1ccc(CN2CCC(C(=O)c3ccc(Cl)cc3)CC2)cc1	-20	4%	1%	-88*	-25%	0%
CN=C(C[N+](=O)[O-])NCCSCc1ccc(CN(C)C)o1	-66	2%	-2%	-59*	21%	0%
O=S(=O)(c1ccccc1)c1nc(-c2ccc(Cl)cc2)oc1NCCCN1CCOCC1	-13	-1%	-1%	?	1%	0%
O=C(O)c1nn(Cc2ncc(-c3cccc(Cl)c3)o2)c(=O)c2ccccc12	33*	0%	1%	8	-9%	-13%
O=C(Nc1ccc(S(=O)(=O)N2CCCC2)cc1)c1ccc(CN2CCc3ccccc3C2)cc1	-24	1%	-3%	?	28%	-1%
COc1ccccc1N1CCN(CC(O)c2ccc3cc[nH]c3c2)CC1 (stereo not given)	-15	-1%	0%	-82*	15%	1%
Cc1ccc(NC(=O)c2ccc3c(c2)NC(=O)c2ccccc2S3)cc1	-7	nt	nt	nt	nt	nt
Cc1cc(Nc2ccccc2)cc(=O)n1C	0	0%	-10%	-13	-11%	nt
CC1(C)CC(=O)C2=C(C1)N=C1SCCC(=O)N1C2c1ccccc1 (stereo not given)	-2	3%	-3%	-53*	-24%	-2%
CCCc1nc2c(s1)CCc1onc(-c3cccc([N+](=O)[O-])c3)c1-2	34*	2%	1%	49	-4%	0%
O=C(c1ccc2c(c1)OCO2)c1cn(Cc2ccc(F)cc2)c2ccccc2c1=O	-5	nt	nt	nt	nt	nt

Assay outcomes from PubChem BioAssay.
